Experimental data as given in PubChem BioAssay (EPA / NIEHS).
Records with an inconclusive call do not appear. Activity calls are given as the source filed them. The calls were made as follows: active = hit-call score of the fitted dose curve at least 0.9, where 1 is the maximum; inconclusive = response in the unintended direction; inactive = score below 0.9.

Legend:
[1] = read-out: xenobiotic metabolism (CYP1A2), CYP1A2 (gene 1544); assay: CLD_CYP1A2_6hr: CellzDirect (CLD) Gene Expression Assay for xenobiotic metabolism (CYP1A2) at 6 hours (AID 2283663);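 as to AC50: potency is for induction meaning a rise in mRNA above DMSO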
Summary of the method: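 mRNA levels quantified by quantitative nuclease protection assay with chemiluminescence, 6 h after dosing human primary hepatocyte cultures (two donors) across several concentrations, vehicle 0.2% DMSO. Induction fitted upward versus DMSO; phase-contrast cytotoxicity annotated.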

[2] = read-out: xenobiotic metabolism (CYP2C9), CYP2C9 (gene 1559); assay: CLD_CYP2C9_6hr: CellzDirect (CLD) Gene Expression Assay for xenobiotic metabolism (CYP2C9) at 6 hours (AID 2283664)
Summary of the method: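 Readout is qNPA chemiluminescence of CYP2C9 mRNA, taken 6 h after dosing of cultured human liver primary cells at several concentrations. Activity is the increase over 0.2% DMSO baseline. Morphology-based cytotoxicity flagged yes/no.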

[3] = Tanguay_ZF_120hpf_TR_legacy: (Legacy) Oregon State University Tanguay Lab 120 Hour Post-fertilization zebrafish Assay for Touch Response (AID 2283667)
Summary of the method: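 Binary touch-response call at 120 hpf, analysed as gain of signal versus DMSO baseline. Wild-type 5D larvae, static exposure at 28C, 0.64% DMSO final; 5uM trimethyltin chloride as positive control.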

[4] = read-out: sulfotransferase (SULT2A), SULT2A1 (gene 6822); assay: CLD_SULT2A_6hr: CellzDirect (CLD) Gene Expression Assay for sulfotransferase (SULT2A) at 6 hours (AID 2283669);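 also: hits raise transcript level above the DMSO vehicle baseline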
Summary of the method: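 Measured 6 h after dosing, SULT2A1 mRNA in human hepatocyte lysates was quantified by S1 nuclease protection with chemiluminescent detection. Increases fitted against 0.2% DMSO vehicle baseline; phase-contrast cytotoxicity recorded yes/no.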

[5] = test system: Thyroperoxidase (TPO), gene 54314; assay: CCTE_Simmons_AUR_rTPO: CCTE's Amplex UltraRed Assay for Thyroperoxidase (TPO) Inhibition, Simmons Lab (AID 2283662);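 also: potency for loss of signal meaning inhibition of peroxidase activity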
Summary of the method: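 Cell-free peroxidase activity assay using rat thyroid gland microsomes with excess H2O2 (300 uM) and 25 uM Amplex UltraRed. Compounds tested from 5 nM to 87.5 uM; fluorescence measured after 30 min at 37C, analysed relative to DMSO baseline.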

[6] = CCTE_Simmons_CellTiterGLO_HEK293T: Viability Assessment in CCTE's Assays for Thyroperoxidase (TPO) Inhibition, Simmons Lab (AID 2283665)
Summary of the method: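 ATP depletion measured in HEK293T cells after 24 h dosing (8 concentrations, 5 nM–87.5 uM final; DMSO 0.5%) using CellTiter-Glo luminescence; curves fit for loss of signal against DMSO baseline.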

Row | SMILES | outcome [1] | outcome [2] | outcome [3] | outcome [4] | AC50 [1] | AC50 [5] | outcome [6]
1 | CSC(=O)c1c(C(F)F)nc(C(F)(F)F)c(C(=O)SC)c1CC(C)C | inactive | inactive | inactive | inactive |  |  | 
2 | CNC(=O)Oc1cccc2ccccc12 |  |  | inactive | inactive | 6.08 µM (active) |  | 
3 | CCNC(=O)NC(=O)C(C#N)=NOC | inactive | inactive | inactive |  |  | 41.2 µM (active) | 
4 | O=P(O)(O)CCCl | inactive |  | inactive | inactive |  | 18.2 µM (active) | inactive
